DRD3 agonist – qHTS of D3 Dopamine Receptor Agonist: qHTS; D(3) dopamine receptor (Homo sapiens), P35462; D3R DiscoveRx beta-arrestin cells, luminescence, 90 min; max activation, %; 410,000 compounds, 0.58% hits; in the data active = max activation above about 30%
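Agonist-mode cell screen: cells plated at 1500/well and incubated overnight at 37 °C, then exposed to library compounds for 90 min at 37 °C. Detection reagent was added for 30–60 min at room temperature, and luminescence was read.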
D1 potentiator – Potentiators of Human D1 Dopamine Receptor: qHTS; potentiation, % at 10 µM; AID 504651, 2011; HEK293 TREx D1 cells, calcium flux, dopamine EC20 potentiation; 360,000 compounds, 0.036% hits; D(1A) dopamine receptor (Homo sapiens), P21728; in the data active = potentiation above about 30%
Target sequence (P21728 whole entry, looked up): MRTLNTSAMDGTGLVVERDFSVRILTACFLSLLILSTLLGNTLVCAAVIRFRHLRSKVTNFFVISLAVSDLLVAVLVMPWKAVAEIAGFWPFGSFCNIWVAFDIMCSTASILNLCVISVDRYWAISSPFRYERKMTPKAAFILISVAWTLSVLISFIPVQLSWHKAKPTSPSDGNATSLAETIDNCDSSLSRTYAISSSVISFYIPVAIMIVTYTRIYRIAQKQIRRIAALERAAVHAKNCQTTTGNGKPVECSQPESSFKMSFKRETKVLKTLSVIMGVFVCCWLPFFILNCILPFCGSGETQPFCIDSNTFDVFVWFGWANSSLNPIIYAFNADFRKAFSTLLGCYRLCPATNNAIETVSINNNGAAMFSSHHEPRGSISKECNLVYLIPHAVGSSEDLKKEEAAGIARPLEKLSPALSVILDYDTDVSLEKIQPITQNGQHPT
D1 antagonist – Antagonist of Human D 1 Dopamine Receptor: qHTS; 360,000 compounds, 3.2% hits; activity change, negative = inhibition, % at 10 µM; HEK293 TREx D1 cells, calcium flux, dopamine EC80; active compounds read low; AID 504652, 2011; in the data active = activity change below about -30%
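Using tetracycline-induced force-coupled D1 Hek293 cells and a calcium dye, signals were followed for 180 s after compound, then for 180 s after EC80 dopamine, to detect inhibitors.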
D1 ag – Allosteric Agonists of the Human D1 Dopamine Receptor: qHTS. HEK293 T-REx D1 cells, calcium flux, agonist mode. activation, % at 2 µM. 360,000 compounds, 1% hits; in the data active = activation above about 30%
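Agonism was scored from calcium flux recorded over 180 s (1 read/s) after pintool compound addition, following a 10-cycle baseline. Cells were inducible force-coupled HEK293 TREx D1, plated overnight at 30 C and loaded with no-wash calcium dye.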
DRD3 antagonist – qHTS of D3 Dopamine Receptor Antagonist: qHTS; D3R cells, DiscoveRx beta-arrestin luminescence, antagonist mode; active compounds read low; AID 652054, 2013; 360,000 compounds, 2.5% hits; max response, negative = inhibition, %; D(3) dopamine receptor (Homo sapiens), P35462; in the data active = max response below about -50%; inconclusive = no clear call, values can overlap the other calls
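Cells plated overnight at 1500 cells/well, then exposed to library compounds with dopamine controls for 90 minutes at 37 degrees C. DiscoveRx reagent added for 30–60 minutes at room temperature; luminescence read, quantitative HTS format.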
Each line names hits and unclear results; the compound was inactive in the other large screens. An excerpt weighted towards active compounds, which were near 6% of everything screened.

Cc1cccc(C2CC(c3ccc(Br)cc3)Nc3nc(N)nn32)c1 (centres undefined)	none
CCOc1ccc(S(=O)(=O)N(C)CC(=O)NC2CCCC2)cc1	none
O=C(N/N=C/c1cc(Cl)cc(Cl)c1O)c1ccncc1	D1 ag 68
COc1ccc(/C=N/NC(=O)c2cccnc2)cc1	none
COc1ccc(CN(C)C(=O)c2cccc(S(=O)(=O)N3CCN(c4ccccc4)CC3)c2)c(OC)c1OC	D1 antagonist -33
COCCNC(=O)CCn1c(=O)c2cc(OC)c(OC)cc2n(CC(=O)Nc2ccccc2C)c1=O	none (no result: DRD3 antagonist)
CCCn1c(COc2cccc(C)c2)nc2ccccc21	DRD3 agonist 40.6 (no result: DRD3 antagonist)
Fc1ccc(-n2cc(-c3ccccc3)c3c(NN4CCOCC4)ncnc32)cc1	D1 antagonist -33
CCCN1CCN(CCCNC(=O)CN2C(=O)C(CC)Oc3ccccc32)CC1 (centres undefined)	none
CCn1c(=N)n(CC(O)COc2cccc(C)c2)c2ccccc21 (centres undefined)	D1 ag 79
COc1ccc(OC)c(NC(=O)c2cccc(N3C(=O)C4C5CCC(C5)C4C3=O)c2)c1 (centres undefined)	none
O=C(NC1CCCCC1)C(c1ccnc2ccccc12)n1c(=O)c(-c2cc3ccccc3[nH]2)nc2ccccc21 (centres undefined)	none (no result: D1 potentiator, D1 antagonist, D1 ag)
Cc1ccc2oc(C(=O)N(C)Cc3ccc(C)o3)c(C)c2c1	none
CSc1cccc(NC(=S)N(CCC(C)C)C2CCN(C(C)C)CC2)c1	DRD3 antagonist -85
CCc1ccc(-n2c(SCC(=O)NC(C)CC)nc3n[nH]c(C)c3c2=N)cc1 (centres undefined)	none (no result: DRD3 antagonist)
CCOC(=O)c1c(C)n(-c2ccc(C)cc2)c2ccc(O)c(CN(C)C)c12	D1 ag 33.9
COc1ccc(/C=C\C(=O)NCC(=O)N/N=C/c2ccc(O)cc2O)cc1	none
NC(=O)NC(=O)COC(=O)c1cccc(S(=O)(=O)N2CCCCCC2)c1	D1 antagonist -44
Oc1ccccc1CNc1ccc(Br)cn1	none
O=C(NCc1ccc2c(c1)OCO2)c1n[nH]c(=O)c2ccccc12	D1 antagonist -50
CC(CCc1ccccc1)NC(=O)CSc1n[nH]c(-c2ccc(F)cc2)n1 (centres undefined)	none (no result: DRD3 antagonist)
CCOC(=O)C1=C(CN2CC(C)CC(C)C2)NC(=O)NC1c1ccc2c(c1)OCO2 (centres undefined)	D1 ag 31
O=C(CCCN1CCC(C(O)c2ccc(F)cc2)CC1)c1ccc(F)cc1 (centres undefined)	DRD3 antagonist -80 (no result: D1 potentiator, D1 antagonist, D1 ag)
O=C(N/N=C/c1ccc(O)cc1O)c1ccc(NC(=O)C2CCCCC2)cc1	none
C[C@H](NC(N)=O)C(=O)Nc1ccc(N2CCOCC2)c(S(=O)(=O)Nc2ccc(Cl)cc2)c1	none
COc1ccc(OCCN2CCN(C(=O)c3ccc(OC(F)F)c(OC)c3)CC2)cc1	DRD3 agonist 123
CC1CCc2c(sc3nc(C(C)(C)C)nc(N4CCN(C(=O)CCl)CC4)c23)C1 (centres undefined)	none
Cc1nn(C)c(C)c1S(=O)(=O)N(CC(=O)Nc1ccc(F)cc1F)c1ccc(C(C)C)cc1	none (no result: DRD3 antagonist)
Cc1ccc(C)c(N2CCN(c3nc4ccccc4c(=O)n3-c3ccc(Cl)cc3)CC2)c1	D1 antagonist -56 (no result: DRD3 antagonist)
CC(C)(C)C(=O)Nc1ccccc1N1CCN(c2ccc(F)cc2)CC1	none
CCCCCOc1ccc(C(=O)N(Cc2ccco2)C2CCS(=O)(=O)C2)cc1 (centres undefined)	DRD3 agonist 30
CC(=Nc1cccc(O)c1)c1sc2ccccc2c1O	D1 ag 68
CC1CCN(c2nc(Cl)nc(Nc3ccc([N+](=O)[O-])cc3)n2)CC1	none
Cc1cc(C)n(Cc2ccccc2Cl)n1	D1 antagonist -46.9
CCOC(=O)C1=C(C)NC2=C(C(=O)c3ccccc32)C1c1ccc([N+](=O)[O-])o1 (centres undefined)	D1 antagonist -73
CCOC(=O)c1c(C)oc2nc(C)nc(NCCc3ccc(C)cc3)c12	none (no result: DRD3 antagonist)
COc1ccc(C(CNC(=O)c2cccc(Br)c2)N2CCCC2)cc1 (centres undefined)	DRD3 antagonist -87
OC(COCc1ccc(Cl)cc1)CN1CCc2ccccc2C1 (centres undefined)	DRD3 antagonist -71.9
